Source: PubChem BioAssay
A selection: hits, their analogues and other compounds. The true share with any hit is near 2.3%.
M1 PAM parental – nonselective activator or artifact in parental CHO-K1 calcium assay; ATP EC20, Fluo-8 calcium fluorescence; 0% at ATP EC20, 100% at ATP max; activation, % at 3 µM; AID 602247; 0.02% of 360,000 active;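 active = activation above the run cutoff, the mean activation of all test compounds plus 3 SD, cut at about 40% in these data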;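 also: peak over basal fluorescence ratio in a 140 s read after ATP addition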
CHO-K1 Ca antag – nonselective inhibitor or artifact in parental CHO-K1 cells; ATP-induced calcium, Fluo-8 fluorescence; inhibition, % at 3 µM; 0.6% of 360,000 active; AID 602250;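 active = inhibition above a per-plate cutoff, the plate's mean sample inhibition plus 3 SD, cut at about 24% in these data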;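 also: 0% = DMSO plus EC80 ATP and 100% = DMSO alone without ATP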
M1 PAM – human CHRM1 positive allosteric modulation; activation, % at 3 µM; AID 588819; CHO-K1 hM1, Fluo-8 calcium fluorescence, ACh EC20; 0% = ACh EC20, 100% = maximal ACh; 0.088% of 360,000 active; P11229; in the data active = activation above about 19%, passing the limit was not always enough
Target sequence (P11229 whole entry, looked up): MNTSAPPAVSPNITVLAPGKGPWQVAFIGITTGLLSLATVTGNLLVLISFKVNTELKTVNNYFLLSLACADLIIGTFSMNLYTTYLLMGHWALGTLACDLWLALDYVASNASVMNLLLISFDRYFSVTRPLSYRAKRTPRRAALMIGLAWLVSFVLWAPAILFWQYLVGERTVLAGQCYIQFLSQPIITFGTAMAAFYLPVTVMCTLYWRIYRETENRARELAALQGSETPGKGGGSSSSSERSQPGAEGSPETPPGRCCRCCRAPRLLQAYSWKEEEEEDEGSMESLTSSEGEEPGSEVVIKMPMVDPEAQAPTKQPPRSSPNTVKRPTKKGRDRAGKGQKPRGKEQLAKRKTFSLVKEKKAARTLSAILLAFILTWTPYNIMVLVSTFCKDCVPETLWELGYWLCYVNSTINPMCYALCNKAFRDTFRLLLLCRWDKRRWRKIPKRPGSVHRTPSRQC
M1 ag parental – M1 agonist counterscreen hit in parental CHO-K1 cells | activation, % at 3 µM | Fluo-8 calcium fluorescence; scaled to maximal ATP response, vehicle zero | 0.48% of 360,000 active | AID 602248; in the data active = activation above about 15%;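 also: untransfected CHO-K1 host cells lacking M1 receptor as counterscreen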
M1 ag – activates human CHRM1 receptor; P11229; CHO-K1 hM1, Fluo-8 calcium fluorescence, agonist mode; 0% DMSO, 100% acetylcholine EC100; activation, % at 3 µM; 0.33% of 360,000 active; AID 588814;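 active = activation above the run's mean compound activation plus 3 SD, cut at about 16% in these data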;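 also: peak over basal fluorescence ratio within a 140 s kinetic read after compound addition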
M1 antag – human CHRM1 antagonism; P11229; CHO-K1 hM1, Fluo-8 calcium fluorescence, ACh EC80 antagonist; inhibition, % at 3 µM; 1.3% of 360,000 active; AID 588852;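 active = percent inhibition above its own plate's cutoff, namely the mean of that plate's compound wells plus 3 SD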;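 also: peak over basal fluorescence ratio during 140 s after agonist addition; 0% = ACh EC80 plus DMSO and 100% = DMSO alone without agonist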
Starred values were filed as active, the others as inactive.

SMILES	M1 PAM parental	CHO-K1 Ca antag	M1 PAM	M1 ag parental	M1 ag	M1 antag
Cc1cccc2cc3c(N)c(C(=O)Nc4ccc(N5CCOCC5)cc4)sc3nc12	4.7	-7.0	-11.6	5.6	1.2	14.5
CC(C)CCN1C(Nc2ccccc2)=NC[C@@H]1CC(C)C	-5.1	-7.3	-2.1	0.8	-12.6	4.9
Cc1cc(NC(=O)COc2ccccc2C(N)=O)no1	-5.4	-6.2	2.1	0.2	-0.6	-0.9
Nc1ncnc2c1ncn2[C@@H]1O[C@H](C(=O)NS(=O)(=O)c2cccs2)[C@@H](O)[C@H]1O	-9.0	6.2	6.2	-0.2	-1.7	-34.2
NS(=O)(=O)c1ccc(NC(=S)Nc2ccc(OCc3ccccc3)cc2)cc1	5.4	4.1	3.8	-0.1	-6.6	-0.8
CCC[C@@H](CN1CCC[C@H]1CN1C(N)=NC[C@@H]1Cc1ccccc1)N1C[C@@H]([C@H](C)CC)N(CCCC2CCCC2)C1=N	-15.7	1.4	-31.1	0.3	-10.6	81.6*
COc1ccc(CC2(CO)CCN(Cc3cnn(-c4ccccc4)c3)CC2)cc1	11.8	-7.1	4.3	3.4	-13.3	-3.0
CCN(CCO)Cc1csc2ccccc12	10.1	-4.1	8.8	0.0	-0.5	-6.8
CCC1CCCCN1CCCNC(=O)CNC(=O)c1nn(-c2ccc(OC)c(Cl)c2)c(=O)c2ccccc12 (stereo not given)	14.6	-2.1	-30.4	0.1	-12.8	48.8*
Cc1ccc(S(=O)(=O)c2nnn3c2nc(NC2CCN(Cc4ccccc4)CC2)c2ccccc23)cc1C	-1.4	8.2	-23.2	0.3	-6.1	74.8*
COc1ccc(N(CC(=O)Nc2ccc(F)c(Cl)c2)S(=O)(=O)c2c(C)noc2C)cc1	-6.2	25.8*	3.6	0.0	-1.4	0.0
COc1ccc(C(=O)N(C)CCCC2CCCC2)cc1OC1CCN(C(C)C)CC1	4.2	-9.2	-18.0	2.6	-6.2	30.5*
CCCCCCCCCCCCCCCC[N+](C)(C)CC	15.4	-4.3	-26.2	2.1	0.3	89.7*
C[C@@H]1CN([C@H](C)CO)C(=O)CCCn2nncc2CO[C@H]1CN(C)Cc1ccc(Cl)c(Cl)c1	7.2	-14.6	5.7	0.7	-8.9	-13.0
CC(C)NC(=O)N1CCN(c2ccncc2S(=O)(=O)N2CCOCC2)CC1	9.8	-1.2	-5.1	0.3	-1.3	-13.9
COc1cc(NC(=O)COC(=O)c2ccccc2SCC(=O)N2CCCC2)cc(OC)c1	-13.6	12.8	2.5	1.8	-1.7	-2.9
O=C(CCNS(=O)(=O)c1cccc(C(F)(F)F)c1)NC1CC1	9.7	-7.5	3.7	0.3	-2.2	-5.4
COc1ccc(/C=C2\CN(Cc3ccccc3)C/C(=C\c3ccc(OC)c(O)c3)C2=O)cc1O	9.9	3.8	-15.6	7.2	-1.7	28.3*
COc1cccc(CN2CCN(C(=O)Nc3ccc([N+](=O)[O-])cc3)CC2)c1	-11.4	2.8	-10.3	1.2	-3.3	30.6*
CC1CCC(C(C)C)C(OC(=O)COC(=O)c2cccn2C)C1 (stereo not given)	13.5	-8.3	2.0	0.5	-4.5	-3.1
CCOC(=O)C1=CCN(S(=O)(=O)c2ccc(C)cc2)C1c1ccc(Cl)cc1 (stereo not given)	14.0	12.4	-8.3	1.1	-5.4	-7.5
C[C@@H]1CN([C@@H](C)CO)C(=O)CCCn2nncc2CO[C@@H]1CN(C)C(=O)Nc1cccc(C(F)(F)F)c1	-5.1	26.3*	10.4	-0.4	-1.2	-16.2
CCOc1cccc(C(=O)NC(=S)Nc2ccc(N3CCN(CC)CC3)cc2)c1	23.1	-0.1	-35.3	1.9	-15.6	81.4*
CCN1C(=C(C#N)C#N)C=Cc2cc(C)ccc21	9.2	-2.3	-9.4	1.0	-9.5	9.1
COCOc1ccc(-c2ncc(OC)nc2NC(=O)c2cc(C)oc2C)cc1	7.6	-3.1	-2.4	0.4	-1.6	-8.0
SMILES	M1 PAM parental	CHO-K1 Ca antag	M1 PAM	M1 ag parental	M1 ag	M1 antag
O=C(O)CC(Cc1ccc(Cl)cc1)C(=O)NCC12CC3CC(CC(C3)C1)C2 (stereo not given)	0.2	-5.1	-11.2	0.0	-6.1	31.5*
COc1ccc(CCNc2ncnc3c2oc2ccccc23)cc1OC	-9.6	44.3*	-18.8	14.8	2.2	39.8*
CC(=O)c1ccc(OCc2cc(C(=O)N(C)CC3COc4ccccc4O3)no2)cc1 (stereo not given)	-0.3	-7.2	-9.2	12.0	2.3	-0.8
CCCOP(=O)(c1ccc(N(C)C)cc1)C(Nc1ccccc1)c1ccc(N(C)C)cc1 (stereo not given)	20.9	-8.4	-4.9	0.0	-2.8	5.9
CN(Cc1cccc2cnccc12)C(=O)c1cc(COc2ccc(F)cc2F)on1	-22.2	9.9	-7.7	10.8	-1.6	15.0
Oc1ccccc1-c1nnc(COc2ccc(Cl)cc2Cl)o1	-13.8	43.7*	2.6	-1.1	-0.1	-7.2
C[N+]1(CC(=O)Nc2ccc(F)cc2)CCN(C(=O)c2ccco2)CC1	21.5	-12.8	-20.1	0.4	-7.8	56.2*
NC(=O)c1oc2ccccc2c1NC(=O)c1ccc(F)cc1	-8.2	27.5*	-29.7	0.3	-5.7	61.7*
c1ccc(CSc2nc3ncccn3n2)cc1	21.2	-22.6	9.9	0.0	-3.0	-12.3
Cc1ccc(S(=O)(=O)N(C)C[C@H]2OCc3cnnn3CCCC(=O)N([C@@H](C)CO)C[C@H]2C)cc1	8.8	-3.4	1.2	0.4	-4.8	3.5
O=C(NCCc1ccccc1)c1c[nH]c2c(F)cccc2c1=O	-5.9	-3.7	7.9	4.0	-2.5	-8.8
O=C1N/C(=N\S(=O)(=O)Cc2ccccc2)S/C1=C/c1cc([N+](=O)[O-])ccc1O	-12.2	41.0*	-9.1	36.5*	29.5*	36.7*
